The test system of one assay is CRL-7250. The assay can be described thus: Cytotoxic Profiling of Annotated Libraries Using Quantitative High-Throughput Screening (AID 1296008). Also: potency is read from the fitted curve at half-maximal effect. As to max response: % is scaled to controls: 0 for no effect and ±100 for the full control effect. The settings on record: Five cell lines viability, CellTiter-Glo ATP luminescence, 48-72 h; max response: stronger effect = lower value. The method in brief: (§1)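 Cytotoxicity was measured as CellTiter-Glo ATP luminescence, read after 10 min at room temperature. Compound treatment of the cells lasted 48 or 72 hr at 37 degrees Celsius in a qHTS format.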

The subject of another assay is HEK293. The assay is described as above. The settings on record: Five cell lines viability, CellTiter-Glo ATP luminescence, 48-72 h; max response: stronger effect = lower value. The method in brief:
as §1
(In general: In ATP-based viability assays light output follows the ATP content of the culture.)

Assay [1] concerns HaCat. Described as above. The settings on record: Five cell lines viability, CellTiter-Glo ATP luminescence, 48-72 h; max response: stronger effect = lower value. The method in brief:
as §1

The test system of the next assay is KB-3-1. The assay is described as above. The conditions noted are these: Five cell lines viability, CellTiter-Glo ATP luminescence, 48-72 h; max response: stronger effect = lower value. Put shortly: as §1
For another assay, the system named is NIH3T3. Described as above. The conditions noted are these: Five cell lines viability, CellTiter-Glo ATP luminescence, 48-72 h; max response: stronger effect = lower value. Put shortly:
as §1

A further assay concerns P93_24. The assay can be described thus: qHTS profiling for inhibitors of Plasmodium falciparum proliferation (AID 504749).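 Also: 0% = DMSO vehicle and full inhibition = artemisinin control.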 The conditions noted are these: P. falciparum in erythrocytes, SYBR Green DNA, 72 h; series mostly up to 28.7 µM. Put shortly:
(§2)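 In a 72 h erythrocytic culture (37 C, humidified, 5% CO2) at 2.5% hematocrit and 0.3% starting parasitemia, compounds were tested; SYBR Green I in detergent lysis buffer stained parasite DNA overnight.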
For orientation: Quantitative high-throughput screening tests each substance at several concentrations.

The next assay concerns P94_40. Described as above. The conditions noted are these: P. falciparum in erythrocytes, SYBR Green DNA, 72 h; series mostly up to 28.7 µM. The method in brief:
as §2

The test system of the next assay is PAD. Described as above. The conditions noted are these: P. falciparum in erythrocytes, SYBR Green DNA, 72 h; series mostly up to 28.7 µM. The method in brief:
as §2

Another assay has as its system PC15. The assay is described as above. The conditions noted are these: P. falciparum in erythrocytes, SYBR Green DNA, 72 h; series mostly up to 28.7 µM. Put shortly:
as §2

The next assay has as its system PC26. The description is as above. The settings on record: P. falciparum in erythrocytes, SYBR Green DNA, 72 h; series mostly up to 28.7 µM. Put shortly: as §2
For the next assay, the system named is PC49. Described as above. The settings on record: P. falciparum in erythrocytes, SYBR Green DNA, 72 h; series mostly up to 28.7 µM. Put shortly: as §2
A further assay has as its system SC27B. The assay is described as above. The settings on record: P. falciparum in erythrocytes, SYBR Green DNA, 72 h; series mostly up to 28.7 µM. The method in brief:
as §2

For another assay, the system named is TAB109. Described as above. The settings on record: P. falciparum in erythrocytes, SYBR Green DNA, 72 h; series mostly up to 28.7 µM. The method in brief:
as §2

A further assay deals with TAB113. The description is as above. The conditions noted are these: P. falciparum in erythrocytes, SYBR Green DNA, 72 h; series mostly up to 28.7 µM. Put shortly: as §2
For a further assay, the system named is TAB165. The description is as above. The conditions noted are these: P. falciparum in erythrocytes, SYBR Green DNA, 72 h; series mostly up to 28.7 µM. Put shortly:
as §2

For a further assay, the system named is W2. The description is as above. The conditions noted are these: P. falciparum in erythrocytes, SYBR Green DNA, 72 h; series mostly up to 28.7 µM. Put shortly: as §2
The subject of assay [2] is HACAT. The assay is described as follows: qHTS assay to identify novel small-molecules to repurpose for Merkel cell carcinoma treatment (AID 1296009). The conditions noted are these: MCC and control cell lines, CellTiter-Glo viability, 72 h; at 44.8 µM (top of the series) unless noted. Put shortly:
(§3)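 Cell viability measured by CellTiter-Glo following 72 hr compound treatment at 37 degree celsius, with NPC and MIPE libraries tested in 8- and 11-point concentration series.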

The subject of another assay is HEK293T. Described as above. The settings on record: MCC and control cell lines, CellTiter-Glo viability, 72 h; at 44.8 µM (top of the series). The method in brief: as §3
The next assay concerns MCC-13. The description is as above. The settings on record: MCC and control cell lines, CellTiter-Glo viability, 72 h; series mostly up to 46 µM. Put shortly:
as §3

The next assay has as its system MCC-26. The assay is described as above. The settings on record: MCC and control cell lines, CellTiter-Glo viability, 72 h; series mostly up to 46 µM. The method in brief:
as §3

“And” between values parts separate entries of the source, which are not always exact repeats. Equal entries are not always repeated. Inconclusive results are not listed. A number with no mark means an inactive call. The source made the active and inactive calls. Calls follow the shape of the dose curve; as a rule, active = well fitted inhibition curve with a large enough effect; inconclusive = small, poorly fitted or top-dose-only effect; inactive = flat fitted curve, though single readings scatter.
Also: nearly all actives have a fitted effect of over 60% in size.

In the case of `CC(=O)Nc1ccc([C@H](C)C(=O)Nc2ncc(C(C)C)s2)cc1`, the Potency in the assay with CRL-7250 was 2.35 µM (active) and 1.84 µM (active); in the assay with HEK293, 4.69 µM (active) and 4.11 µM (active); in the assay with HaCat [1] it was 10.5 µM (active) and 18.4 µM (active); in the assay with KB-3-1, 5.17 µM (active); with NIH3T3, 8.33 µM (active) and 9.2 µM (active).
Take `NCCS`: the call in the assay with P93_24, in the assay with PAD, with PC15, in the assay on PC49, in the assay on TAB109 and with HEK293 was inactive. The call in the assay with HaCat [1], with HACAT [2] and in the assay with HEK293T was inactive. In addition, the Potency entry in the assay on P94_40, in the assay on PC26, in the assay with SC27B, in the assay on TAB113, in the assay with TAB165 and in the assay on W2 was “inactive” throughout. For the same compound, the Potency result with MCC-13 and in the assay on MCC-26 was “inactive” in each case. Besides, the max response was -9.34% with CRL-7250; -0.944% and -2.01% with KB-3-1; 4.3% in the assay on NIH3T3.
On to `O=C1NCC2(CCN(CCc3ccccc3)CC2)O1`, for which the outcome with P93_24, in the assay on PAD, in the assay with PC15, with PC49, in the assay with TAB109 and in the assay with CRL-7250 was inactive. In addition, the compound was called inactive in the assay on HEK293, in the assay on HaCat [1], in the assay with NIH3T3, in the assay with HACAT [2] and in the assay with HEK293T. Besides, the Potency entry in the assay on P94_40, in the assay with PC26, in the assay with SC27B, with TAB113, with TAB165 and in the assay on W2 was “inactive” in each case. The Potency entry in the assay with MCC-13 is “inactive”. The max response in the assay with KB-3-1 is 9.9%.
Regarding `COc1cccc([C@@H](C)NCCCc2ccccc2Cl)c1`, the outcome in the assay with CRL-7250, in the assay with HaCat [1], in the assay with KB-3-1, with NIH3T3 and in the assay on HACAT [2] was inactive. Further, the max response in the assay with HEK293 was 1.17%. Further, the Potency entry in the assay with MCC-13 and in the assay on MCC-26 was “inactive” each time.
In the case of `CCCCCCCCCCCC1=C(O)C(=O)C=C(O)C1=O`, the compound was called inactive in the assay on CRL-7250, in the assay on HEK293, in the assay on HaCat [1], with KB-3-1, in the assay with HACAT [2] and in the assay with HEK293T. The max response in the assay on NIH3T3 was -3.68%. Besides, the Potency result in the assay with MCC-13 and in the assay with MCC-26 was “inactive” throughout.
Consider `COCCOc1nc(-c2ccc(Cl)c(Cl)c2)n(-c2ccc(NC(=O)CCl)cc2)n1`, for which the Potency is 6.62 µM (active) with CRL-7250; 3.72 µM (active) and 4.61 µM (active) in the assay on HEK293; 18.7 µM (active) in the assay with KB-3-1; 4.11 µM (active) in the assay with NIH3T3. The compound was called inactive in the assay with HaCat [1] and in the assay on HACAT [2]. Moreover, the Potency entry in the assay on MCC-13 and in the assay on MCC-26 was “inactive” in each case.
Consider `OC[C@@H](O)[C@H](O)[C@H](O)[C@@H](O)CO`, for which the max response in the assay with CRL-7250 is 3.59% and -3.14%; in the assay with KB-3-1, -5.61% and 12.2%. The compound was classed as inactive in the assay on HEK293, with HaCat [1], in the assay on NIH3T3, in the assay on HACAT [2] and in the assay on HEK293T. Besides, the Potency result with MCC-13 and in the assay on MCC-26 was “inactive” in each case.
`CC1CCC(C(=O)N(c2cc(C#CC(C)(C)C)sc2C(=O)O)C2CCC(O)CC2)CC1` (stereo not given): the max response in the assay with CRL-7250 was -4.19% and 3.8%; in the assay with HEK293, -1.31%; in the assay with KB-3-1, -8.44% and -2.14%; with NIH3T3, -3.97%. In addition, the compound was called inactive in the assay with HaCat [1], in the assay on NIH3T3 and in the assay on HACAT [2]. Besides, the Potency result with MCC-13 is “inactive”.
For `Cn1c(N2CCCCS2(=O)=O)nc(C(=O)NCc2ccc(F)cc2)c(O)c1=O`, the max response in the assay on CRL-7250 is -1.04% and -2.16%; in the assay on HEK293, -2.82% and 1.1%; with KB-3-1, 0.163% and -14.6%; in the assay with NIH3T3 it was -0.0051%. The outcome with HaCat [1], with NIH3T3 and in the assay on HACAT [2] was inactive. For the same compound, the Potency result in the assay on MCC-13 and in the assay with MCC-26 was “inactive” in each case.
As to `c1cc(-c2sc(-c3ccncc3)c(-c3ccncc3)c2-c2ccncc2)ccn1`, the max response was -2.98% in the assay with CRL-7250, -5.01% with HEK293, 6.28% in the assay with KB-3-1 and 4.17% with NIH3T3. The result in the assay on HaCat [1] and in the assay with HACAT [2] was inactive. For the same compound, the Potency entry in the assay with MCC-13 and in the assay on MCC-26 was “inactive” throughout.
In the case of `CC1(C)Cc2c(sc(NC(=S)NC(=O)c3ccccc3)c2C(=O)O)CO1`, the result in the assay on CRL-7250, in the assay with HEK293, in the assay on HaCat [1], with KB-3-1, with NIH3T3 and in the assay with HACAT [2] was inactive. The compound was called inactive in the assay on HEK293T. For the same compound, the Potency result in the assay on MCC-13 is “inactive”.
In the case of `CC(=O)c1ccc(S(=O)(=O)NC(=O)NC2CCCCC2)cc1`, the result in the assay on P93_24, in the assay with PAD, in the assay on PC15, in the assay on PC49, in the assay on HEK293 and in the assay with HaCat [1] was inactive. In addition, the result with HACAT [2] and in the assay with HEK293T was inactive. Further, the Potency entry with P94_40, in the assay on PC26, in the assay on SC27B, in the assay on TAB113, in the assay on TAB165 and in the assay with W2 was “inactive” each time. Further, the Potency result in the assay with MCC-13 and with MCC-26 was “inactive” in each case. In addition, the results for the max response in the assay with CRL-7250, in the assay on KB-3-1 and in the assay with NIH3T3 were -4.5%, -6.14% and -3.55%, respectively.
